# In PubChem BioAssay AID1159580 (chemical genetic matrix, 2015):
# Values joined by “and” are separate entries in the source; they are usually repeats but may differ in a detail not shown here. Identical values can stand only once. The whole screen tested about 5,500 compounds, of which about 2,000 (36%) were called active. Another 18% or so got no clear call; they are omitted. This is one part of the list. A number with no mark means an inactive call. No stated cut-off is given here; in the data, active means normalized growth mostly below about 0.91 (no sharp cut-off); inconclusive means no clear call, values can overlap the other calls; inactive means mostly above about 0.92.
# Assay: chemical genetic growth profiling, strain panel (AID 1159580);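 further: tested at 20 µM; growth read once vehicle control cultures reached saturation at 30 °C; 1 = growth at the plate median or of vehicle wells; lower values mean less growth of the strain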
# Conditions: S. cerevisiae deletion strains, growth OD
compound,measurement,setting,value
Cc1cc(NC(=O)C2=C(O)c3ccccc3S(=O)(=O)N2C)no1,normalized growth,"locus YAL021C, strain ccr4, active compounds read low",0.959
same,normalized growth,"locus YAL026C, strain drs2, active compounds read low",0.97
same,normalized growth,"locus YAL030W, strain snc1, active compounds read low",0.969
same,normalized growth,"locus YBL061C, strain skt5, active compounds read low",0.965
same,normalized growth,"locus YBR009C, strain hhf1, active compounds read low",0.961
same,normalized growth,"locus YBR021W, strain FUR4, active compounds read low",1.01
same,normalized growth,"locus YBR023C, strain chs3, active compounds read low",0.967
same,normalized growth,"locus YBR171W, strain sec66, active compounds read low",0.926
same,normalized growth,"locus YBR229C, strain ROT2, active compounds read low",0.991
same,normalized growth,"locus YBR231C, strain swc5, active compounds read low",0.972
same,normalized growth,"locus YBR279W, strain paf1, active compounds read low",0.992
same,normalized growth,"locus YCL011C, strain gbp2, active compounds read low",0.982
same,normalized growth,"locus YCL016C, strain dcc1, active compounds read low",0.968
same,normalized growth,"locus YCL029C, strain bik1, active compounds read low",0.958
same,normalized growth,"locus YCL069W, strain vba3, active compounds read low",0.963
same,normalized growth,"locus YCR088W, strain abp1, active compounds read low",0.964
same,normalized growth,"locus YDL005C, strain med2, active compounds read low",0.984
same,normalized growth,"locus YDL035C, strain GPR1, active compounds read low",0.981
same,normalized growth,"locus YDL040C, strain nat1, active compounds read low",0.964
same,normalized growth,"locus YDL074C, strain BRE1, active compounds read low",1.03
same,normalized growth,"locus YDL101C, strain DUN1, active compounds read low",0.997
same,normalized growth,"locus YDL134C, strain PPH21, active compounds read low",0.995
same,normalized growth,"locus YDL185W, strain tfp1, active compounds read low",0.876 (active)
same,normalized growth,"locus YDL192W, strain arf1, active compounds read low",0.952
same,normalized growth,"locus YDR001C, strain nth1, active compounds read low",0.95
same,normalized growth,"locus YDR069C, strain doa4, active compounds read low",0.99
same,normalized growth,"locus YDR101C, strain arx1, active compounds read low",1.01
same,normalized growth,"locus YDR137W, strain rgp1, active compounds read low",1
same,normalized growth,"locus YDR150W, strain NUM1, active compounds read low",0.975
same,normalized growth,"locus YDR159W, strain sac3, active compounds read low",0.983
same,normalized growth,"locus YDR162C, strain NBP2, active compounds read low",0.961
same,normalized growth,"locus YDR195W, strain ref2",0.965
same,normalized growth,"locus YDR297W, strain sur2, active compounds read low",0.973
same,normalized growth,"locus YDR318W, strain mcm21, active compounds read low",0.966
same,normalized growth,"locus YDR334W, strain swr1, active compounds read low",0.963
same,normalized growth,"locus YDR335W, strain msn5, active compounds read low",0.964
same,normalized growth,"locus YDR388W, active compounds read low",0.945
same,normalized growth,"locus YDR392W, strain spt3, active compounds read low",0.905
same,normalized growth,"locus YDR502C, strain sam2, active compounds read low",0.98
same,normalized growth,"locus YEL003W, strain gim4, active compounds read low",0.959
same,normalized growth,"locus YEL037C, strain rad23, active compounds read low",0.961
same,normalized growth,"locus YEL061C, strain CIN8 (second series), active compounds read low",0.951
same,normalized growth,"locus YEL061C, strain CIN8, active compounds read low",0.977
same,normalized growth,"locus YER015W, strain faa2, active compounds read low",0.98
same,normalized growth,"locus YER016W, strain bim1, active compounds read low",0.946
same,normalized growth,"locus YER110C, active compounds read low",0.937
same,normalized growth,"locus YER111C, strain swi4, active compounds read low",0.962
same,normalized growth,"locus YER155C, strain BEM2 (second series), active compounds read low",0.976
same,normalized growth,"locus YER155C, strain BEM2, active compounds read low",0.975
same,normalized growth,"locus YER167W, strain BCK2, active compounds read low",0.985
same,normalized growth,"locus YFR010W, strain ubp6, active compounds read low",1
same,normalized growth,"locus YGL078C, strain dbp3, active compounds read low",0.965
same,normalized growth,"locus YGL086W, strain mad1, active compounds read low",0.999
same,normalized growth,"locus YGL167C, strain pmr1, active compounds read low",0.978
same,normalized growth,"locus YGL173C, strain kem1, active compounds read low",0.984
same,normalized growth,"locus YGL227W, strain vid30, active compounds read low",0.973
same,normalized growth,"locus YGL240W, strain doc1, active compounds read low",0.995
same,normalized growth,"locus YGL248W, strain PDE1, active compounds read low",0.994
same,normalized growth,"locus YGL253W, strain hxk2, active compounds read low",0.957
same,normalized growth,"locus YGR078C, strain PAC10, active compounds read low",0.995
same,normalized growth,"locus YGR135W, strain pre9, active compounds read low",0.929
same,normalized growth,"locus YGR252W, strain gcn5, active compounds read low",0.998
same,normalized growth,"locus YHR013C, strain ard1, active compounds read low",0.98
same,normalized growth,"locus YHR027C, strain rpn1, active compounds read low",0.97
same,normalized growth,"locus YHR030C, strain SLT2, active compounds read low",0.965 and 0.916
same,normalized growth,"locus YHR079C, strain IRE1 (second series), active compounds read low",0.939
same,normalized growth,"locus YHR079C, strain IRE1, active compounds read low",0.93
same,normalized growth,"locus YHR094C, strain hxt1, active compounds read low",0.945
same,normalized growth,"locus YHR129C, strain ARP1, active compounds read low",0.972
same,normalized growth,"locus YHR142W, strain chs7, active compounds read low",0.991
same,normalized growth,"locus YHR200W, strain rpn10, active compounds read low",0.947
same,normalized growth,"locus YIL066C, strain RNR3, active compounds read low",1.01
same,normalized growth,"locus YIL073C, strain SPO22, active compounds read low",0.881
same,normalized growth,"locus YIL125W, strain kgd1, active compounds read low",0.939
same,normalized growth,"locus YIR030C, strain dcg1, active compounds read low",0.928
same,normalized growth,"locus YJL092W, strain hpr5, active compounds read low",0.97
same,normalized growth,"locus YJL095W, strain BCK1 (second series), active compounds read low",0.971
same,normalized growth,"locus YJL095W, strain BCK1, active compounds read low",1.01 and 0.962
same,normalized growth,"locus YJL115W, strain asf1, active compounds read low",0.966
same,normalized growth,"locus YJL129C, strain trk1, active compounds read low",0.924
same,normalized growth,"locus YJL134W, strain LCB3, active compounds read low",0.965
same,normalized growth,"locus YJL154C, strain vps35, active compounds read low",0.939
same,normalized growth,"locus YJL164C, strain tpk1, active compounds read low",0.974
same,normalized growth,"locus YJL166W, strain qcr8, active compounds read low",1
same,normalized growth,"locus YJL168C, strain set2, active compounds read low",0.953
same,normalized growth,"locus YJL187C, strain SWE1 (second series), active compounds read low",1
same,normalized growth,"locus YJR043C, strain POL32, active compounds read low",1.02
